Z-score data for 35 molecules are collected here from PubChem BioAssay.

Activity calls are given as the source filed them.

NADPH oxidase 2 (Homo sapiens), sequence (P04839 whole entry, looked up): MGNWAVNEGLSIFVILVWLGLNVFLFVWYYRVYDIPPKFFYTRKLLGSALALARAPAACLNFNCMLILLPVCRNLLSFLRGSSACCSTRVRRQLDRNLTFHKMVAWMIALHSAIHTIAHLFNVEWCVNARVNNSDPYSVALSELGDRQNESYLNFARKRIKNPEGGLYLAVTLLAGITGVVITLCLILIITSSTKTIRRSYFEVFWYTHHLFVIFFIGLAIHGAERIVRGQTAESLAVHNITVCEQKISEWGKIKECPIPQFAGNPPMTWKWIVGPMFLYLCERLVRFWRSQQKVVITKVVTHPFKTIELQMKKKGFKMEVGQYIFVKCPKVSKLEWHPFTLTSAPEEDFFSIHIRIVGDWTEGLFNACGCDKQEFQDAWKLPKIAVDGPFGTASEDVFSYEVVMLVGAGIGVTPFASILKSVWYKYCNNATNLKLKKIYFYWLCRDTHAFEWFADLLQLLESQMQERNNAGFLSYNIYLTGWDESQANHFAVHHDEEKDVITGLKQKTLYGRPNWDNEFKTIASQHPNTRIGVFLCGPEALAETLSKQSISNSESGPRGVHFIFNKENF

The first test concerns the target NADPH oxidase 2 (Homo sapiens) (UniProt P04839). Kind of test: NOX2-dependent H2O2 signal modulators, primary screen, NOX inhibitor project, cell-based, HEK293-NOX2, PMA-stimulated, Amplex Red fluorescence (AID 1159). Note: test concentration not given here. The conditions noted are these: 45 min, higher = more signal, called active from +8 up or from −8 down.
Take `CN(C)CCCNC(=O)[C@@H]1c2ccccc2C(=O)N(Cc2ccccc2Cl)[C@H]1c1ccc(CO)cc1`: the z-score is 0.277 (inactive).

Turning to `C=C(/C(=C/C[C@H](OC(=O)c1ccncc1)c1ccc(CO)o1)c1cc(C(=O)OC)ccc1OC)C(C)C`, the z-score was -1.06 (inactive). Turning to `C=CCC(OC(C)=O)[C@@H]1[C@@H](N(Cc2ccc(-c3cccc(C(F)(F)F)c3)o2)C(=O)c2ccc(-c3ccccc3)cc2)c2cc(OCCCO)ccc2N1C(=O)c1ccc2ccccc2n1` (stereo not given in full), the z-score is -1.73 (inactive).

As for `CCCCN1CC=CC23O[C@@H]4/C=C\CCC(C)OC(=O)C4[C@H]2C(=O)N(C(CO)C(C)C)[C@@H]3C1=O` (stereo not given in full), the z-score is 1.4 (inactive). In the case of `[N-]=[N+]=Nc1ccccc1[C@H]1OC(c2ccc(OCCCO)cc2)=N[C@@]1(Cc1ccccc1)C(=O)N1CCCCC1`, the z-score is -1.52 (inactive).

The target in another test is NADPH oxidase 4 (Homo sapiens) (UniProt Q9NPH5). Kind of test: NOX4-dependent H2O2 signal modulators, primary screen, NOX inhibitor project, cell-based, HEK293-NOX4, tetracycline-induced, Amplex Red fluorescence (AID 1160). The conditions noted are these: 45 min, higher = more signal, called active from +8 up or from −8 down.
NADPH oxidase 4 (Homo sapiens), sequence (Q9NPH5 whole entry, looked up): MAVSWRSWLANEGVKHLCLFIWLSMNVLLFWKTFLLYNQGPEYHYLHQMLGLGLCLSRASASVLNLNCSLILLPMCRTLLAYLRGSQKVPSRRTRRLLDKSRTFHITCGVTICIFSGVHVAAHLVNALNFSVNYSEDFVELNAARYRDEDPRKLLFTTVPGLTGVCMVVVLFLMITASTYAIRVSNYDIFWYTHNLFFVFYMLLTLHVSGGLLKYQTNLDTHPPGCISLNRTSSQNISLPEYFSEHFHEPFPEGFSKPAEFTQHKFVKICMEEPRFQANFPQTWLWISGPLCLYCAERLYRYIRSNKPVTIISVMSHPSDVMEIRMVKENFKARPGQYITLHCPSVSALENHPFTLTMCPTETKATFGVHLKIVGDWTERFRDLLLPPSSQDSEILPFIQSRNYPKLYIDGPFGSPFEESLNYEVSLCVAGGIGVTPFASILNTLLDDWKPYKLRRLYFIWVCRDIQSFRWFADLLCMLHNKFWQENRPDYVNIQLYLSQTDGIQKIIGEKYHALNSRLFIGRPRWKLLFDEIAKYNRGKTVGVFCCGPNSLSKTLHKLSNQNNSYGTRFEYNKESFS
In the case of `CC(C)Cc1ccc(CN2CC[C@@H](NC(=O)Nc3ccccc3)C2)cc1`, the z-score was -0.351 (inactive).

As to `CC(C)C[C@@H]1NC(=O)[C@@H]2C[C@H](C(=O)NCCCCN(C)C)[C@H](c3cccc(OCCO)c3)N2C1=O`, the z-score was 1.13 (inactive).

As to `CC1CC/C=C\[C@H]2OC34C=CCN(C(C)C)C(=O)[C@H]3N(CCCCCCO)C(=O)[C@@H]4C2C(=O)O1` (stereo not given in full), the z-score is 0.119 (inactive).

As to `COc1ccc(CCNC(=O)[C@@]2(Sc3ccc(C)cc3)CC(=O)N(C3Cc4ccccc4C3)[C@@H]2c2ccc(CO)cc2)cc1`, the z-score was -1.05 (inactive).

Take `COc1ccc(-c2nc(-c3ccccc3)c3c(c2C)CO[Si]3(C(C)C)C(C)C)cn1`: the z-score was 0.386 (inactive). `CCCC[C@@H]1C[C@H]1[C@@H](NC(=O)c1cccs1)c1ccc(C(F)(F)F)cc1`: the z-score was -2.08 (inactive).

Consider `CN1C(=O)C2C=CC(C(O)c3ccc(F)cc3)N(Nc3ccccc3)C2C1=O` (stereo not given), for which the z-score is -3.79 (inactive). Turning to `OCC1CC(c2ccccc2)=NO1` (stereo not given), the z-score was -0.137 (inactive).

On to `COC1OC[C@]2(C)[C@H]3C4=C(CN2C(=O)OC(C)(C)C)[C@H](C)C(CO)C(CO)C4CC[C@@H]13` (stereo not given in full), for which the z-score is -0.651 (inactive). As to `NCCCCCCNC(=O)[C@@H]1C[C@@H]2C(=O)N[C@@H](CCCCN)C(=O)N2[C@@H]1c1cccc(OCCO)c1`, the z-score is 1.02 (inactive).

Regarding `CCOC(=O)C1=C[C@@H](c2ccccc2)N(S(=O)(=O)c2ccc(C)cc2)[C@H]1c1ccccc1Cl`, the z-score was 0.138 (inactive). For the molecule `CCOc1cc(C(O)C2C=CC3C(=O)N(c4ccccc4)C(=O)C3N2Nc2ccc(C#N)cc2)ccc1O` (stereo not given), the z-score is -5.02 (inactive). With `CCCCCCCCCCC(O)C1C=CC2C(=O)N(C)C(=O)C2N1NC(=O)OC(C)(C)C` (stereo not given), the z-score is -7.78 (inactive). Turning to `NCCCCCNC(=O)[C@@H]1C[C@@H]2C(=O)NCC(=O)N2[C@@H]1c1cccc(OCCO)c1`, the z-score is -0.373 (inactive). On the same count and under the same terms, to `[N-]=[N+]=NCc1ccccc1[C@H]1OC(c2ccc(OCCCO)cc2)=N[C@@]1(CCS(=O)(=O)c1ccccc1)C(=O)N1CCCCC1` belongs 1.56 (inactive).

In the case of `CCOC(=O)C[C@H]1[C@H](OC(=O)c2ccccc2-c2ccccc2)[C@@H](NC(=O)c2ccc(-c3ccccc3)cc2)c2cc(OCCCO)ccc2N1C(=O)c1ccc2ccccc2n1`, the z-score was 0.964 (inactive).

`CCCCCCc1nc(C2CC2)cc2c1[Si](C(C)C)(C(C)C)OC2`: the z-score is -2.12 (inactive).

`O=C1C[C@@](C(=O)NCCN2CCOCC2)(c2ccc([N+](=O)[O-])cc2)[C@@H](c2ccc(CO)cc2I)N1C1CCCCC1`: the z-score was -1.09 (inactive).

As to `COC(=O)[C@@]1(Cc2ccc(OC)cc2)[C@H]2c3cc(C(=O)N4CCCC4)n(Cc4c(-c5ccccc5)noc4C)c3C[C@H]2CN1C(=O)c1ccccc1`, the z-score was 0.486 (inactive). Consider `CC(C)(C)N1CC=CC23O[C@@H]4C=CCCOC(=O)C4[C@H]2C(=O)N(CCO)[C@@H]3C1=O` (stereo not given in full), for which the z-score is 0.696 (inactive). As to `O=C1O[C@@H](c2ccccc2)[C@@H](c2ccccc2)N2[C@@H](c3ccccc3OCCO)[C@]3(C(=O)Nc4ccc(C#CCCO)cc43)[C@@H](C(=O)N3CCCCCCC3)[C@H]12`, the z-score is 0.486 (inactive). On the same count and under the same terms, the value for `CO[C@]12C=C(Br)[C@@H](C[C@@H]1c1cccc(C)c1)[C@@]1(CO1)C2=O` was 0.539 (inactive).

`O=C1C2C=CC(C(O)c3ccccc3)N(Nc3ccccc3F)C2C(=O)N1c1ccccc1` (stereo not given): the z-score is -3.6 (inactive). For the molecule `CC[C@H]1C2=C3C(CC[C@H]4C(OCc5ccc(F)cc5C(F)(F)F)OC[C@](C)([C@@H]34)N(C(=O)OC(C)(C)C)C2)C(COC)C1COC` (stereo not given in full), the z-score is -1.45 (inactive). Turning to `Cc1ccc(S[C@]2(C(=O)O)CC(=O)N(C3Cc4ccccc4C3)[C@@H]2c2ccc(CO)cc2)cc1`, the z-score is -0.498 (inactive). Consider `COc1ccc(NC(=O)O[C@H]2[C@H](OC(=O)Nc3ccccc3)[C@@H](OC(=O)Nc3ccccc3)[C@@H](OC)O[C@@H]2CO)cc1`, for which the z-score was -0.713 (inactive). In the case of `CCCC[C@@H]1C[C@H]1[C@@H](NC(=O)Cc1ccccc1)c1ccc(-c2ccccc2)cc1`, the z-score was -0.123 (inactive). Still for that read-out and setting: the value for `N#Cc1ccc(NN2C(C(O)c3ccc(F)cc3)C=CC3C(=O)N(c4ccccc4)C(=O)C32)cc1` (stereo not given) was -4.55 (inactive). Regarding `[N-]=[N+]=NCc1ccccc1C[C@]1(C(N)=O)N=C(c2ccc(OCCCO)cc2)O[C@H]1c1ccccc1`, the z-score is -0.839 (inactive). Take `COCCCNC(=O)[C@@]1(Cc2ccccc2N=[N+]=[N-])N=C(c2ccc(OCCCO)cc2)O[C@H]1c1ccccc1`: the z-score was -0.374 (inactive). Take `CN(C)CCCNC(=O)[C@@H]1c2ccccc2C(=O)N(Cc2ccccc2Cl)[C@H]1c1ccc(CO)cc1`: the z-score is 0.691 (inactive). Regarding `C=C(/C(=C/C[C@H](OC(=O)c1ccncc1)c1ccc(CO)o1)c1cc(C(=O)OC)ccc1OC)C(C)C`, the z-score is -0.154 (inactive). As for `C=CCC(OC(C)=O)[C@@H]1[C@@H](N(Cc2ccc(-c3cccc(C(F)(F)F)c3)o2)C(=O)c2ccc(-c3ccccc3)cc2)c2cc(OCCCO)ccc2N1C(=O)c1ccc2ccccc2n1` (stereo not given in full), the z-score was -1.3 (inactive). Same read-out and setting: the value for `CCCCN1CC=CC23O[C@@H]4/C=C\CCC(C)OC(=O)C4[C@H]2C(=O)N(C(CO)C(C)C)[C@@H]3C1=O` (stereo not given in full) was -0.506 (inactive); that for `[N-]=[N+]=Nc1ccccc1[C@H]1OC(c2ccc(OCCCO)cc2)=N[C@@]1(Cc1ccccc1)C(=O)N1CCCCC1` was 0.804 (inactive).
